PubChem BioAssay AID624126 (The Scripps Research Institute Molecular Screening Center, 2012)
The campaign covered roughly 360,000 compounds. About 1,400 (0.39%) were called active.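 The calls were made as follows: active = activation above its plate's cutoff, the mean activation of sample wells plus 3 SD; inactive = the rest.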 Many of the other results were omitted from the sample, so actives are more common in it than they were.

molecular target: Muscarinic acetylcholine receptor M4 (Homo sapiens) (UniProt P08173); experiment: CHRM4 PAMs potentiating acetylcholine calcium signal – CHO-K1 cells, Fluo-8 calcium fluorescence, primary screen (AID 624126); settings: CHO-K1 hM4/Gqi5, Fluo-8 calcium fluorescence, ACh EC20; at 3 µM; hits give high values; 0% = ACh EC20, 100% = maximal ACh
Sequence (P08173 whole entry, looked up): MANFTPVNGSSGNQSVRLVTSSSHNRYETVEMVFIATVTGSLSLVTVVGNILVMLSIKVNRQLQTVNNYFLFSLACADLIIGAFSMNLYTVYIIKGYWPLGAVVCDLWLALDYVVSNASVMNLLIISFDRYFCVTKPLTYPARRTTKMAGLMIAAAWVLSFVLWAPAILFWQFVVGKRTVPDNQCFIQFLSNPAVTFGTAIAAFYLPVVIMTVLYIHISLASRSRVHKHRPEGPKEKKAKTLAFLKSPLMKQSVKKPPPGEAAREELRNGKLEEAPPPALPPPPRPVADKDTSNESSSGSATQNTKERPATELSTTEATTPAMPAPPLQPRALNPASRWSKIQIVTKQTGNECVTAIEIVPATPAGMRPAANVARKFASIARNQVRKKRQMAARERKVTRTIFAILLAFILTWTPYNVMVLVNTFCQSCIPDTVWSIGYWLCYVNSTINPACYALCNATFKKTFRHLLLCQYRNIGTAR

activation, active:
CCOc1ccc(NC(=O)[C@H](C)NC(=O)C2CC(=O)N(c3ccc(OC)cc3)C2)cc1 (stereo not given in full) 17.5%
Cc1cccc(N(C(=O)c2ccc(CN3CCOCC3)o2)C(C(=O)NC2CCCCC2)c2ccc(F)cc2)c1 (stereo not given) 15.7%
CCc1noc(C)c1C(=O)N1CCCC(N2CCN(c3ccc(F)cc3)CC2)C1 (stereo not given) 20%
CCOc1cc(C(C(=O)NCC2CCCO2)N(C(=O)Cn2nnc3ccccc32)c2cccc(OC)c2)ccc1O (stereo not given) 44.7%
COc1ccc(/C=C/C(=O)N2CCCC2)cc1OC 31.3%

activation, inactive:
CC(C)Oc1ccc(C(=O)Nc2cc(=O)n(C)c(=O)n2C)cc1 5.54%
CC[C@]1(O)CC2CN(CCc3c([nH]c4ccccc34)[C@@](C(=O)OC)(c3cc4c(cc3OC)N(C=O)[C@H]3[C@@](O)(C(=O)OC)[C@H](OC(C)=O)[C@]5(CC)C=CCN6CC[C@]43[C@@H]65)C2)C1 (stereo not given in full) -0.6%
CCOC(=O)c1c(CN(C)C)n(-c2ccccc2)c2cc(Br)c(O)cc12 1.89%
CC1=NN(C(=O)CCc2ccccc2O)C(O)(C(F)(F)F)C1 (stereo not given) 5.29%
Cc1cc(NS(=O)(=O)c2ccc(NC(=O)c3cccc(OC(F)F)c3)cc2)nc(C)n1 3.12%
COc1ccc(C(=O)C2CCCN(C(=O)c3ccc(OC)o3)C2)c(C)c1 (stereo not given) -1.21%
CC(C#N)(NC(=O)CN1CCN(S(=O)(=O)c2cc(C(F)(F)F)ccc2Cl)CC1)C1CC1 (stereo not given) 0.11%
CN1CCN(c2cc3c(cc2F)c(=O)c(C(=O)O)cn3CCF)CC1 8.31%
O=C1c2ccccc2NC(c2ccccn2)N1NS(=O)(=O)c1ccccc1 (stereo not given) 16.5%
Cc1ccc(C(=O)NCC(=O)NCc2cc(=O)n(C)c(=O)n2C)cc1 -0.97%
Cc1cc(C)c(S(=O)(=O)Nc2c(C)n(C)n(-c3ccccc3)c2=O)cc1[N+](=O)[O-] -0.44%
Cn1c(-c2ccc(C(=O)c3ccccc3)s2)nc2ccccc21 0.98%
CN=C(NC#N)NCCSCc1nc[nH]c1C -5.15%
COc1ccc(N2CC(C(=O)N[C@@H](C)C(=O)N3CCCCC3)CC2=O)cc1 (stereo not given in full) -1.42%
Cc1cc(C)cc(C(=O)NC(=S)Nc2ccc3[nH]c(=O)[nH]c3c2)c1 5.23%
COc1ccc2nc(C)cc(Nc3cccc(C(=O)O)c3)c2c1 -1.48%
CC(=O)NC(NC(=S)Nc1c(C)n(C)n(-c2ccccc2)c1=O)C(Cl)(Cl)Cl (stereo not given) -1.16%
CCOc1ncccc1C(=O)Nc1ccc2c(c1)OCCO2 -0.95%
Cc1nc2sc(C(c3ccco3)N3CCC4(CC3)OCCO4)c(O)n2n1 (stereo not given) 5.78%
O=C(Nc1ccc(F)cc1)C1CCCN(S(=O)(=O)c2ccc(-n3cnnn3)cc2)C1 (stereo not given) 8%
